The record followed here is PubChem BioAssay (Tox21).

Each structure is given as a SMILES string. Results filed as inconclusive are left out. Active and inactive are the calls of the source. The call rests on the fitted dose curve; in most records, active means well fitted cell-killing curve with a large enough effect in the repeat runs; inconclusive means weak or mixed curves, or effect the other way; inactive means flat fitted curve, though single readings scatter.
On the % scale 0 is the no-effect control and ±100 the full control effect.

The nature of the assay: qHTS RealTime-Glo MT Cell Viability Assay in HEK293 cells - 0 hour (AID 1224880). Further: top concentration of the series differs between compounds; nearly all actives have a fitted effect of over 45% in size. The note with it: RealTime-Glo luminescence; series mostly up to 76.8 µM; activity change, negative = cytotoxicity: at the top concentration. The source says: U.S. Tox21 Program National Center for Advancing Translational Sciences [NCATS] NIH Chemical Genomics Center [NCGC] U.S. Environmental Protection Agency [EPA] National Institutes of Environmental Health Sciences [NIEHS] National Toxicology Program [NTP] U.S. Food and Drug Administration [FDA] Tox21 Assay Overview: Measure of cell viability is critical in the cell-base assay. Analysis of cell viability is necessary for the characterization of cell responses to cytotoxic drugs and environmental stress. A RealTime-Glo MT Cell Viability Assay to monitor cell viability in real time of continues cell culture during 40 hours of compound treatment was used to screen Tox21 10K library compounds in Hek293 cells. The RealTime-Glo MT Cell Viability Assay is a nonlytic, homogeneous, bioluminescent method to measure cell viability in real time using a simple, plate-based method. The assay involves adding NanoLuc luciferase and a cell-permeant prosubstrate to cells in culture. Viable cells reduce the proprietary prosubstrate to generate a substrate for NanoLuc luciferase. This substrate diffuses from cells into the surrounding culture medium, where it is rapidly used by the NanoLuc Enzyme to produce a luminescent signal. The signal correlates with the number of viable cells, making the assay well suited for cytotoxicity studies.
Tox21 Assay Protocol Summary: The mixture of Hek293 cell suspension and reagents were dispensed at 600cells/6 ul/well in 1536-well tissue culture treated black solid bottom plates using a Multidrop dispenser. After the assay plates were incubated at a 37 C/5% CO2 incubator for 5 hours, 23 nL of compounds dissolved in DMSO, positive and negative controls was transferred to the assay plate by a pintool work station. The plates were incubated at 37 C for 40 hours. The luminescence intensity were measured at 0h, 8h, 16h, 24h, 32h and 40h time points using ViewLux plate reader during compound treatment.
Take `COC(C)CCO` (stereo not given): the “activity change, negative = cytotoxicity” value was -1.34% (inactive).
In the case of `CC(=O)N(CC(O)CN(C(C)=O)c1c(I)c(C(=O)NCC(O)CO)c(I)c(C(=O)NCC(O)CO)c1I)c1c(I)c(C(=O)NCC(O)CO)c(I)c(C(=O)NCC(O)CO)c1I` (stereo not given), the “activity change, negative = cytotoxicity” value was 7.5% [at 35.3 µM] (inactive).
The result for `O=C1CCCCC1C1CCCCC1` (stereo not given) reads 1.73% (inactive); that for `Cc1c(N)cccc1N`, 1.92% (inactive).
The result for `Cc1c(-c2ccccc2)oc2c(C(=O)OCCN3CCCCC3)cccc2c1=O` reads -5.59% [at 35.3 µM] (inactive); that for `Cc1ccc(C=O)s1`, -1.3% (inactive); that for `O=CCCc1ccccc1`, 3% (inactive).
Next, `OCC(CBr)(CBr)CBr`: 1.07% (inactive); `Cc1ccc(C(C)C)cc1O`: -3% (inactive); `CCCCCCC`: -6.09% (inactive).
`CNCCC(Oc1ccccc1OC)c1ccccc1` (stereo not given): the “activity change, negative = cytotoxicity” value was 4.57% [at 35.3 µM] (inactive).
With `Oc1ccccc1F`, the “activity change, negative = cytotoxicity” value was 4.61% (inactive).
Next, `CC1=C(CC(=O)O)c2cc(F)ccc2/C1=C\c1ccc(S(C)(=O)=O)cc1`: -20.1% [at 35.3 µM] (inactive).
As to `COC(=O)C(C)O` (stereo not given), the “activity change, negative = cytotoxicity” value was 0.537% (inactive).
The result for `O=c1oc2c(O)c(O)cc3c(=O)oc4c(O)c(O)cc1c4c23` reads -5.71% [at 15.8 µM] (inactive).
Take `Cn1cnc2c(F)c(Nc3ccc(Br)cc3Cl)c(C(=O)NOCCO)cc21`: the “activity change, negative = cytotoxicity” value was 3.17% [at 35.3 µM] (inactive).
For `CC(C)c1ccccc1`, the “activity change, negative = cytotoxicity” value was -1.6% (inactive).
The result for `O=S(=O)(O)C(F)(F)F` reads -2.42% (inactive); that for `O=C(CC(=O)C(F)(F)F)c1ccccc1`, -22% (inactive); that for `CCOC(=O)c1cc(=O)c2c(OCC(COc3cccc4oc(C(=O)OCC)cc(=O)c34)OC(=O)[C@@H](N)CCCCN)cccc2o1`, -11.8% [at 35.3 µM] (inactive).
Next, `O=C1CCCCCCCCCCC(=O)OCCO1`: -11% (inactive); `Cc1ccc(C)c(N)c1`: -0.999% (inactive); `Cc1nnc(SCC2=C(C(=O)O)N3C(=O)[C@@H](NC(=O)Cn4cnnn4)[C@H]3SC2)s1`: 4.67% [at 35.3 µM] (inactive).
Next, `CC1CN(c2ccccc2)NC1=O` (stereo not given): -10.6% (inactive); `CCOC(=O)[C@H](CCc1ccccc1)N[C@@H](C)C(=O)N1Cc2cc(OC)c(OC)cc2C[C@H]1C(=O)O`: -3.97% [at 35.3 µM] (inactive); `CCCc1c2oc(C(=O)O)cc(=O)c2cc2c(=O)cc(C(=O)O)n(CC)c12`: -1.5% [at 35.3 µM] (inactive).
As for `CCOC(=O)C1CC(=O)C(=C(O)C2CC2)C(=O)C1` (stereo not given), the “activity change, negative = cytotoxicity” value was 8.26% (inactive).
With `O=C1C=CC(=O)O1`, the “activity change, negative = cytotoxicity” value is 2.97% (inactive).
Turning to `CO[Si](C)(C)OC`, the “activity change, negative = cytotoxicity” value was -1.21% (inactive).
With `Cc1ccc([N+](=O)[O-])c(N)c1`, the “activity change, negative = cytotoxicity” value was -2.82% (inactive).
`CO[C@@]1(NC(=O)CSCC#N)C(=O)N2C(C(=O)O)=C(CSc3nnnn3C)CS[C@@H]21`: the “activity change, negative = cytotoxicity” value was -12.7% [at 35.3 µM] (inactive).
Next, `COc1ccccc1OCC(O)COC(N)=O` (stereo not given): -0.052% [at 35.3 µM] (inactive); `C[C@@H]1CN(c2c(F)c(F)c3c(=O)c(C(=O)O)cn(C4CC4)c3c2F)C[C@H](C)N1`: 0.0765% [at 15.8 µM] (inactive).
Next, `C=CCc1cc(OC)c(O)c(C(=O)NCCO)c1`: 1.83% [at 35.3 µM] (inactive).
`C=Cc1ccccc1`: the “activity change, negative = cytotoxicity” value is 13.5% (inactive).
As for `CCCCCCCCc1ccc(S(=O)(=O)O)cc1`, the “activity change, negative = cytotoxicity” value is -1.54% (inactive).
`Nc1cccc(S(=O)(=O)O)c1`: the “activity change, negative = cytotoxicity” value was -1.6% (inactive).
`CC(C)=CCC[C@](C)(O)[C@@H]1CC=C(C)CC1`: the “activity change, negative = cytotoxicity” value is 8.7% (inactive).
Next, `CCN(CC)CCOc1ccc(Cc2ccccc2)cc1`: 21.8% [at 35.3 µM] (inactive); `CC(C)(C)c1cccc(O)c1`: 17.6% (inactive).
